# Assay results as given in PubChem BioAssay (NCATS).
# Inconclusive results are not listed. A call without a number means that no potency is given here. Values without a mark were called inactive. Calls of active or inactive are those of the source. Unless noted, calls come from the whole dose curve; as a rule, active = well fitted curve in the direction sought with a large enough effect; inconclusive = small, poorly fitted or top-dose-only effect, or another doubt; inactive = no such curve, though single readings can be large; an effect the other way counts as inactive or inconclusive.
# Legend:
# [1] = biological target: Calcium and integrin-binding protein 1 (Homo sapiens) (UniProt Q99828); test: Primary qHTS for Identification of Calcium Integrin Binding Protein 1 (CIB1) Competitor (AID 1508620); conditions: CIB1-GST / FITC-alphaIIb peptide fluorescence polarization; series mostly up to 57.7 µM;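 note: GST tagged CIB1 binding a fluorescein labelled alphaIIb integrin peptide tracer; top concentration of the series differs between compounds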
# Sequence of Calcium and integrin-binding protein 1 (Homo sapiens) (Q99828 whole entry, looked up): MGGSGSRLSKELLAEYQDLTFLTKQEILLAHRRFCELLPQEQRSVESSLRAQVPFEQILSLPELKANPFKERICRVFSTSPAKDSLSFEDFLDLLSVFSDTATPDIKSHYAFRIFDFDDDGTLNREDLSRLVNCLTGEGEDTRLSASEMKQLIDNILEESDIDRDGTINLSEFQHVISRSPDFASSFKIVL
# Outline: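 Fluorescence polarization competition: CIB1-GST (1 uM final) preincubated with compound 15 min at room temperature, then FITC-labeled alphaIIb peptide (100 nM final) added for another 15 min. Polarization read at Ex 480/Em 540.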
# [2] = biological target: Cytochrome P450 2D6 (Homo sapiens) (UniProt P10635); test: Cytochrome P450 family 2 subfamily D member 6 (CYP2D6) small molecule antagonists: luciferase biochemical (cell-free) qHTS assay (AID 1645840; active = well fitted curve in the direction sought with a large enough effect in the repeat runs; an effect the other way counts as inactive or inconclusive; note: nearly all actives have a fitted effect of over 55% in size; note: potency is the fitted concentration of half-maximal effect); conditions: P450-Glo CYP2D6 enzyme, luciferin luminescence, 1 h; series mostly up to 57.4 µM
# Sequence of Cytochrome P450 2D6 (Homo sapiens) (P10635 whole entry, looked up): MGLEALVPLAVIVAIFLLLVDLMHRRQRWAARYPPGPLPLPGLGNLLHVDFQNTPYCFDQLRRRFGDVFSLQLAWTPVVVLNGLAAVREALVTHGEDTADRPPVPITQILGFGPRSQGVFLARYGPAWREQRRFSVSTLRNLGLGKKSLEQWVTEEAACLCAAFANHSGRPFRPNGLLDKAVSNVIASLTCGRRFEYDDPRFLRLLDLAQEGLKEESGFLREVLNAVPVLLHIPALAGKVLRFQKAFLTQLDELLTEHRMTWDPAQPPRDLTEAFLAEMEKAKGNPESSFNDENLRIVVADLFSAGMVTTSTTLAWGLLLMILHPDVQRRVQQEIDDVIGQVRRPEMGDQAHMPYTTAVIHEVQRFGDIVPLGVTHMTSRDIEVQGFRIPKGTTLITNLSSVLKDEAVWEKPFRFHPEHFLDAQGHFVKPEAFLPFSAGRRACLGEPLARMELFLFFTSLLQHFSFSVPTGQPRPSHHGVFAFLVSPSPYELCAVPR
# Outline: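 P450-Glo CYP2D6 system: proluciferin substrate converted by enzyme to luciferin, read by luminescence proportional to activity. Enzyme-substrate mix with compound 10 min at room temperature, then NADPH regeneration 1 h before detection reagent.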
# [3] = Primary qHTS for small molecule stabilizers of the endoplasmic reticulum resident proteome: Secreted ER Calcium Modulated Protein (SERCaMP) assay (AID 1508630); conditions: SH-SY5Y GLuc-SERCaMP (Gaussia luciferase released on ER calcium loss) secretion, thapsigargin, luminescence; series mostly up to 38.4 µM
# Outline: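 The SH-SY5Y reporter protocol was run at 3 concentrations up to 38.3 uM (primary) or 11 concentrations (follow-up): 16 h compound, 100 nM thapsigargin for 4 h, then extracellular luciferase luminescence.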
compound,measurement,setting,value
C[C@H]1[C@H](C)CC[C@]2(C(=O)O[C@@H]3O[C@H](CO)[C@@H](O)[C@H](O)[C@H]3O)CC[C@]3(C(=O)O)C(=CCC4[C@@]5(C)CC[C@H](O[C@@H]6O[C@H](CO)[C@@H](O)[C@H](O)[C@H]6O)C(C)(C)C5CC[C@]43C)[C@H]12 (stereo not given in full),Potency,[1],inactive
CC(C)(OC1OC(CO)C(O)C(O)C1O)C1CCC(O)(CO)C2CC(O)C(C)(O)C2C1 (stereo not given),Potency,[1],inactive
NCCCC[C@H](NC(=O)[C@@H]1Cc2ccccc2CN1C(=O)CCC(=O)c1ccccc1)C(=O)NCC(c1ccccc1)c1ccccc1,Potency,[1],inactive
O=C(/C=C/c1ccc(O)cc1)OC[C@H]1O[C@@H](OC(=O)/C=C/c2ccccc2)[C@H](O)[C@@H](O)[C@@H]1O,Potency,[1],inactive
CC1CCCC2OC2C(=O)c2c(O)cc(O)cc2CC(=O)O1 (stereo not given),Potency,[1],inactive
C=C(C(=O)O)[C@@H]1CC=C2CCC[C@H](C)[C@@]2(C)C1,Potency,[1],inactive
CC1=CC(=O)C[C@H]2[C@@H]1CC[C@@H](C)[C@]21CO[C@H](c2ccoc2)C1=O,Potency,[1],inactive
O=c1ccn(C2OC(CO)C(O)C2O)c(=O)[nH]1 (stereo not given),Potency,[1],inactive
C[C@@H]1CCN(C(=O)CC#N)C[C@@H]1N(C)c1ncnc2[nH]ccc12,Potency,[1],inactive
CC/C=C\C[C@H]1C(=O)C=C[C@@H]1CCCCCCCC(=O)O,Potency,[1],inactive
C=CC(C)(C)O[C@@H]1O[C@H](CO[C@@H]2OC[C@](O)(CO)[C@H]2O)[C@@H](O)[C@H](O)[C@H]1O,Potency,[1],inactive
CC(=O)N[C@H]1CCN(c2ccc(C3=NOC(CN[S+](=O)([O-])C(C)C)C3)cc2F)C1 (stereo not given in full),Potency,[1],inactive
CC1OC(OC2C(O)C(C(=O)O)OC(OC3CCC4(C)C(CCC5(C)C4C=CC4=C6CC(C)(C)CC(O)C6(C)CCC45C)C3(C)C)C2OC2OCC(O)C(O)C2O)C(O)C(O)C1O (stereo not given),Potency,[1],inactive
COC1CC(=O)C23C(=O)NC(CC(C)C)C2C(C)C(C)=CC3/C=C(\C)CCC1O (stereo not given),Potency,[1],inactive
CC(C)(O)/C=C1/C(=O)C(C)(C)C(=O)C(C)(C)C1(O)O[C@@H]1O[C@H](COC(=O)c2cc(O)c(O)c(O)c2)[C@@H](O)[C@H](O)[C@H]1O (stereo not given in full),Potency,[1],inactive
CC(C)C(C#N)O[C@@H]1O[C@H](CO[C@@H]2OC[C@](O)(CO)[C@H]2O)[C@@H](O)[C@H](O)[C@H]1O (stereo not given in full),Potency,[1],inactive
COc1cc(/C=C/C(=O)OC[C@H]2O[C@H](O[C@]3(CO)O[C@H](CO)[C@@H](O)[C@@H]3O)[C@H](O)[C@@H](O)[C@@H]2O)cc(OC)c1O,Potency,[1],inactive
CC12CCC3C(C)(C)C(O)CCC3(C)C1Cc1c(oc(C(=O)O)cc1=O)O2 (stereo not given),Potency,[1],inactive
CC(=O)O[C@@]1(C)C[C@@H](O)[C@]2(O)C=CO[C@@H](O[C@@H]3O[C@H](CO)[C@@H](O)[C@H](O)[C@H]3O)[C@@H]21,Potency,[1],inactive
C[C@@H](OC(=O)/C=C/c1ccc(O)cc1)C1=C[C@]2(C=C[C@@H]3C(C(=O)O)=CO[C@@H](O[C@@H]4O[C@H](CO[C@@H]5O[C@H](CO)[C@@H](O)[C@H](O)[C@H]5O)[C@@H](O)[C@H](O)[C@H]4O)[C@@H]32)OC1=O,Potency,[1],inactive
C=C(C)[C@H]1C[C@@H](O)C(=C)CC[C@@H](O)C(=C)[C@@H](O)C1,Potency,[1],inactive
C=C1[C@H]2CC[C@]3(O)[C@@](CC[C@@H]4[C@](C)(C(=O)O)CCC[C@]43C)(C2)[C@H]1OC(=O)/C(C)=C\C,Potency,[1],inactive
C=C[C@H]1[C@H](O[C@@H]2O[C@H](CO[C@@H]3OC[C@](O)(CO)[C@H]3O)[C@@H](O)[C@H](O)[C@H]2O)OC=C2C(=O)OCC[C@H]21,Potency,[1],inactive
CC1=CC(=O)CC(C)(CO[C@@H]2O[C@H](CO)[C@@H](O)[C@H](O)[C@H]2O)C1(O)/C=C/C(C)=C/C(=O)O (stereo not given in full),Potency,[1],inactive
C=C1CCC2(OC1)OC1CC3C4CC=C5CC(O)CC(O[C@@H]6OC[C@@H](O)[C@H](O)[C@H]6O)C5(C)C4CCC3(C)C1(O)C2C (stereo not given in full),Potency,[1],inactive
CC1(C)CCC[C@@]2(C)[C@H]1[C@H](O)C=C1COC(=O)[C@@]12O,Potency,[1],inactive
C=C(C(=O)O)C1CCC(C)C2CCC(=O)OC2(C)C1 (stereo not given),Potency,[1],inactive
COC1=Cc2c(nc3n(c2=O)C(C)C(=O)NC3(O)C(C)C)OC=C1 (stereo not given),Potency,[1],inactive
CC1=C2C(=O)C=C(CO)[C@@H]2[C@H]2OC(=O)[C@H](C)[C@@H]2[C@@H](O)C1,Potency,[1],inactive
C/C(=C\CCC(C)(O)c1ccc(C)cc1)C(=O)O (stereo not given),Potency,[1],inactive
CC(=O)OC[C@@]12[C@@H](OC(C)=O)C[C@@H](C)[C@](C)([C@@H]3C[C@H]4C=CO[C@H]4O3)[C@H]1CCC[C@]21CO1,Potency,[1],inactive
COC(=O)C1C(CC(C)=O)C=CC(O)C12Oc1cc(C)cc(O)c1C2=O (stereo not given),Potency,[1],inactive
CCCn1cnc2c(NCc3ccccc3)nc(N[C@H](CC)CO)nc21,Potency,[1],inactive
C=CC(C)(C)C1(CC2NC(=O)C3CCCN3C2=O)C(=O)Nc2cc3c(cc21)C=CC(C)(C)O3 (stereo not given),Potency,[1],inactive
COc1ccc([C@@H]2N[C@H](C(=O)O)Cc3c2[nH]c2ccccc32)cc1CN1CCN(c2ccccc2F)CC1,Potency,[1],inactive
same,Potency,[2],13.5 µM (active)
COC(=O)C1=CO[C@@H](O[C@@H]2O[C@H](CO)[C@@H](O)[C@H](O)[C@H]2O)[C@@H]2[C@@H](C)[C@@H](O)C[C@H]12,Potency,[1],inactive
same,outcome,[3],inactive
O=C(Nc1cccnn1)N1CCC(=Cc2cccc(Oc3ccc(C(F)(F)F)cn3)c2)CC1,Potency,[1],inactive
same,Potency,[2],10.7 µM (active)
CC1CCC2(C)C(CC(O)C(O)C23CO3)C1(C)CCC1=CC(O)OC1=O (stereo not given),Potency,[1],inactive
C=C1[C@@H]2CC[C@@]3(C)[C@H](c4ccoc4)OC(=O)C[C@]13O[C@H]1CC(=O)C(C)(C)[C@H](CC(=O)OC)[C@]12C,Potency,[1],inactive
Cc1ccc(Sc2cncc3sc(C(N)=O)cc23)cc1,Potency,[1],inactive
same,outcome,[3],inactive
CC1CCC2(C(=O)OC3OC(CO)C(O)C(O)C3O)CCC3(C(=O)O)C(=CCC4C5(C)CCC(OC6OC(C)C(O)C(O)C6O)C(C)(C)C5CCC43C)C2C1C (stereo not given),Potency,[1],inactive
CCCOc1ccn2c(C(C)=O)cc(-c3ccccc3S(C)(=O)=O)c2c1,Potency,[1],inactive
CN1C(=O)c2ccccc2-n2c(nc3ccccc3c2=O)[C@@]12O[C@H]2c1ccccc1,Potency,[1],inactive
CCc1c(CC(N)=O)c2cc(OCCCP(=O)(O)O)ccc2n1Cc1ccccc1,Potency,[1],inactive
same,Potency,[2],inactive
Cc1ccc2c(c1)C=Cc1cc(C)ccc1C2c1cn(Cc2ccc(C(=O)Nc3nn[nH]n3)o2)c(=O)[nH]c1=S,Potency,[1],inactive
same,Potency,[2],inactive
CCOC(=O)N1CCC(NCCNC(=O)c2ccccc2C)CC1,Potency,[1],inactive
same,Potency,[2],10.7 µM (active)
CC1CC(O)CC(C)(C)C1(O)CCO (stereo not given),Potency,[1],inactive
CCC(=O)NS(=O)(=O)c1ccc(-c2c(-c3ccccc3)noc2C)cc1,Potency,[1],inactive
same,Potency,[2],inactive
CC(=O)OC1C=C(C(=O)O)C2(CO)CCC(C)C(C)(CCc3ccoc3)C2C1 (stereo not given),Potency,[1],inactive
OC1COC(OCC2OC(OCCc3ccccc3)C(O)C(O)C2O)C(O)C1O (stereo not given),Potency,[1],inactive
COc1cccc2c1CCC[C@H]2CN(C)CCc1ccc2ccoc2c1,Potency,[1],inactive
same,Potency,[2],0.0535 µM (active)
O=C(c1ccc(C#Cc2cccc(F)c2)cn1)N1CC2CC2C1 (stereo not given),Potency,[1],inactive
same,Potency,[2],16.9 µM (active)
c1ccc(Nc2nc3c(s2)CCCc2[nH]ncc2-3)nc1,Potency,[1],inactive
same,Potency,[2],26.8 µM (active)
CCn1c2ccccc2c2cc(CNC)ccc21,Potency,[1],inactive
same,Potency,[2],9.52 µM (active)
CC(C)(C)NCc1cc(Nc2ccnc3cc(Cl)ccc23)c2c(c1O)CCCC2,"activity change, negative = inhibition",[1],-3.89% [at 1.07 µM]
COc1ccc(C)c2sc(NC(=O)c3ccncc3)nc12,Potency,[1],inactive
same,Potency,[2],6.74 µM (active)
COc1cc(NC(=O)c2ccccn2)ccc1Cl,Potency,[1],inactive
same,Potency,[2],23.9 µM (active)
O=C1NC(=Nc2ccccc2F)S/C1=C\c1ccc(C(=O)O)cc1,Potency,[1],inactive
same,Potency,[2],inactive
COc1c2c(c(C)c3c1C(=O)OC3)O[C@@]1(C)C[C@@H](O)[C@]34O[C@](OC)(CC[C@]3(C)[C@H]1C2)OC4(C)C,Potency,[1],inactive
CCOc1c2c(c(OCC)c3ccccc13)C(=O)N(c1ccc(CC(=O)NS(=O)(=O)c3ccccc3)cc1)C2,Potency,[1],inactive
Cc1cc(C)c(S(=O)(=O)N(Cc2ccc(-c3cccc(S(C)(=O)=O)c3)cc2)Cc2ccc(C(F)(F)F)o2)c(C)c1,Potency,[1],inactive
same,Potency,[2],inactive
Cc1[nH]cnc1C1CCN(c2nc3cccc4c3n2CCC4=O)CC1,Potency,[1],inactive
same,Potency,[2],9.52 µM (active)
CC1=CC[C@]2(C(=O)O[C@@H]3O[C@H](CO[C@@H]4O[C@H](CO)[C@@H](O[C@@H]5O[C@@H](C)[C@H](O)[C@@H](O)[C@H]5O)[C@H](O)[C@H]4O)[C@@H](O)[C@H](O)[C@H]3O)CC[C@]3(C)C(CCC4[C@@]5(C)C[C@@H](O)[C@H](O)[C@@](C)(CO)C5CC[C@]43C)C2C1C (stereo not given in full),Potency,[1],inactive
CCC(=O)N[C@@H]1Cc2ccccc2[C@H](c2ccccc2)C1,Potency,[1],inactive
same,Potency,[2],9.52 µM (active)
CC(=O)NCCCCn1c2c(c3ccccc31)C(=O)NCC2,Potency,[1],inactive
same,Potency,[2],inactive
CC(C)C1=CC2=CCC3[C@](C)(CCC[C@@]3(C)C(=O)O)C2CC1O (stereo not given in full),Potency,[1],inactive
Clc1ccc(CN[C@H]2CCN(c3ncc(Br)cn3)C2)c(Cl)c1,Potency,[1],inactive
same,Potency,[2],0.674 µM (active)
COc1cc(N2CCC(N(C)C)CC2)ccc1Nc1ncc(Cl)c(Nc2ccccc2P(C)(C)=O)n1,Potency,[1],inactive
same,Potency,[2],inactive
COc1c(C)c(C(=O)c2ccc(N)c(C(=O)O)c2)n2ccccc12,Potency,[1],inactive
same,Potency,[2],inactive
COCC(=O)N1CCc2cc(-c3csc(NC(=O)c4cc(OC)cc(OC)c4)n3)ccc21,Potency,[1],inactive
same,Potency,[2],inactive
CCC[C@@H]1C[C@@H](C(=O)N[C@@H]([C@H]2O[C@H](SC)[C@H](OP(=O)(O)O)[C@@H](O)[C@H]2O)[C@H](C)Cl)N(C)C1,Potency,[1],inactive
CC1(C)O[C@@]2(C)CC[C@@H]1C[C@@H]2OC1OC(CO)C(O)C(O)C1O (stereo not given in full),Potency,[1],inactive
